The list is not random: actives were taken first. Their share in the collection is about 0.82%.
FadD28 binding: blocks FadD28 binding to the bisubstrate probe; fluorescence polarization; 360,000 tested, 0.22% active; inhibition, % at 12.5 µM; in the data active = inhibition above about 8.5%, passing the limit was not always enough
Y pestis TopoI: blocks Yersinia pestis topoisomerase I activity; activity, % at 10 µM; AID 504884; 360,000 tested, 0.064% active; Y. pestis Topo-I cleavage product accumulation, plate reader; in the data active = activity above about 50%, passing the limit was not always enough
UGM FP inh: blocks M. tuberculosis UGM enzyme. P9WIQ1. purified UGM, fluorescence polarization probe displacement. inhibition, % at 10 µM. 320,000 tested, 0.06% active. AID 504406; in the data active = inhibition above about 10%, passing the limit was not always enough
Rv3671c protease: inhibitors of M. tuberculosis serine protease Rv3671c; P9WHR9; inhibition, % at 5.96 µM; 320,000 tested, 0.048% active; in the data active = inhibition above about 38%;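 note: extracellular domain of Rv3671c used as enzyme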
Target sequence (P9WHR9 whole entry, looked up, the tested form may be a part): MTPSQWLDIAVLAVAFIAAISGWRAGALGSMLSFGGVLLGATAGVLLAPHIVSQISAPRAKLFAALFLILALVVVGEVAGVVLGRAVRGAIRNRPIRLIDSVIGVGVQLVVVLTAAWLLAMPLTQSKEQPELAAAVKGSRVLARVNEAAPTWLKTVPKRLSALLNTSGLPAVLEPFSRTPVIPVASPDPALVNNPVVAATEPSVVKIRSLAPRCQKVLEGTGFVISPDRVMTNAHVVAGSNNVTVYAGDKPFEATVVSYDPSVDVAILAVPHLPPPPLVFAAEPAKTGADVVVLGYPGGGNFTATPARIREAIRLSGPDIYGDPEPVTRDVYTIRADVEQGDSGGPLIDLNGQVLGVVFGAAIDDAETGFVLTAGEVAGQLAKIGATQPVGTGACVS
BioA inh: inhibitors of Mycobacterium tuberculosis BioA enzyme. purified M. tuberculosis BioA enzyme, plate reader. inhibition, % at 9.99 µM. 360,000 tested, 0.096% active. AID 602481; in the data active = inhibition above about 40%
RecA splice inh: Mtb RecA intein splicing inhibition. P9WHJ3. cell-free RecA intein splicing, fluorescence. inhibition, % (no concentration beside the values). 290,000 tested, 0.75% active. AID 2221; in the data active = inhibition above about 30%
Numbers stand for hits; – = inactive; · = no result shown.

SMILES	FadD28 binding	Y pestis TopoI	UGM FP inh	Rv3671c protease	BioA inh	RecA splice inh
C[C@@H]1CCCCO[C@H](CN(C)S(=O)(=O)c2ccc(F)cc2)[C@@H](C)CN([C@@H](C)CO)C(=O)c2cc(NS(C)(=O)=O)ccc2O1	·	·	·	·	–	·
CNC[C@@H]1OCCCC[C@H](C)Oc2ccc(NS(=O)(=O)c3ccc(C)cc3)cc2C(=O)N([C@H](C)CO)C[C@@H]1C	·	·	·	·	–	·
C=CCNc1nc(-c2ccc(O)c(C(N)=O)c2)cs1	–	–	–	–	–	–
CCN(CC)S(=O)(=O)c1cc(C(=O)OCC(=O)Nc2cccc(Br)c2)ccc1F	56	–	–	–	·	–
N#C/C(=C/c1ccc(O)c(O)c1)c1nc2ccccc2[nH]1	12	–	–	–	–	–
CC(=O)N1CCN(S(=O)(=O)c2cccc(C(=O)NNC(=O)Cn3nc(C)cc3C)c2)CC1	·	–	10	–	–	·
CCOc1ccc(NC(=O)N(c2ccccc2)c2ccccc2)cc1	–	–	–	–	–	·
Cc1noc(C)c1NC(=O)Nc1ccc2c(c1)C(=O)N([C@@H](C)CO)C[C@H](C)[C@@H](CN(C)Cc1ccc(Cl)c(Cl)c1)OCCCC[C@H](C)O2	·	·	·	·	–	·
C[C@@H]1CN([C@H](C)CO)C(=O)c2cc(N(C)C)ccc2O[C@@H](C)CCCCO[C@H]1CN(C)Cc1ccccc1	·	·	·	·	–	·
Cc1ccc(C(=O)CNc2cc(C)ccc2C)cc1	–	–	–	–	–	–
Nc1nc2c(s1)COc1ccccc1-2	–	–	–	–	–	–
CC(=O)Nc1cc2c(c([N+](=O)[O-])c1C)C(C)(C)CC2(C)C	–	–	·	·	–	·
CO[C@@H]1CN(C)C(=O)c2cc(NS(=O)(=O)C3CCCCC3)ccc2OC[C@H](C)NC[C@@H]1C	·	·	·	·	–	·
O=C(CCN1C(=O)/C(=C/c2ccco2)SC1=S)Nc1ccc(C(=O)O)c(O)c1	11	–	–	–	–	–
O=C(Oc1ccc(Br)cc1C(=S)N1CCCC1)c1ccccc1Cl	–	–	–	–	–	–
Cc1ccc(NC(=O)c2cc(NC(=O)/C=C\C(=O)O)ccc2N2CCCCC2)cc1	–	–	–	–	–	48
COc1cccc(NCc2cc(=O)oc3cc(-c4ccccc4)c(O)cc23)c1	24	–	–	–	·	–
C[C@@H]1CN([C@H](C)CO)C(=O)Cc2cc(NS(=O)(=O)c3ccc(F)cc3)ccc2O[C@@H]1CN(C)S(=O)(=O)c1cccs1	·	·	·	·	–	·
COc1ccc(NC(=O)C(Cl)=C(Cl)Cl)cn1	–	–	·	·	·	–
O=C(C[C@H]1CC[C@@H](NC(=O)c2ccccn2)[C@@H](CO)O1)NCc1cccc(F)c1	·	·	·	·	–	·
O=C(Oc1ccc(Br)cc1C(=S)N1CCCCC1)c1cc([N+](=O)[O-])cc([N+](=O)[O-])c1	–	–	–	–	·	64
Oc1ccc(N=Nc2ccccc2-c2nn[nH]n2)c(O)c1	22	–	–	–	–	–
CCCN1C[C@H](C)[C@H](OC)CN(C)C(=O)c2ccc(NC(=O)Nc3c(C)noc3C)cc2OC[C@@H]1C	·	·	·	·	–	·
CCOC(=O)C1CCN(S(=O)(=O)c2c(Cl)ccc3nonc23)CC1	–	–	–	–	–	41
CCCN(C)C[C@H]1Oc2cc(C#Cc3ccccc3)ccc2S(=O)(=O)N([C@H](C)CO)C[C@H]1C	·	·	·	·	–	·
SMILES	FadD28 binding	Y pestis TopoI	UGM FP inh	Rv3671c protease	BioA inh	RecA splice inh
COc1ccc(-c2nc(C#N)c(NCc3ccc(F)cc3)o2)cc1OC	11	–	–	–	–	–
O=C1C(=O)C(Cl)=C(Cl)C(Cl)=C1Cl	11	·	·	·	–	·
CC(C)c1nnc(NC(=O)CCC(=O)NCc2ccccc2Cl)s1	–	–	–	–	–	–
Nc1nc2c(s1)CCc1c-2cnn1-c1ccccc1	–	–	–	–	–	98
CCN(Cc1ccccc1)C(c1ccncc1)c1nnnn1C(C)(C)C (centres undefined)	–	–	–	–	–	·
COc1cccc(NC(=O)c2ccco2)c1	–	–	–	–	–	–
NC(=O)c1cc(-c2csc(NCCc3ccccc3)n2)ccc1O	15	–	–	–	–	·
NS(=O)(=O)c1ccc(N=Nc2ccc(O)c3ncccc23)cc1	–	–	–	–	·	–
O=C(COc1ccccc1)Nc1ccc(CN2CCCCC2)cc1	16	–	–	–	–	–
O=C(Nc1ccccc1N1CCCCC1)c1cccc(OC(F)F)c1	–	57	–	–	–	–
CN=c1scc(-c2ccco2)n1/N=C/c1ccc(O)c(O)c1	11	–	·	·	·	–
COc1ccc(NC2c3ccccc3C(=O)N2c2cccnc2)cc1 (centres undefined)	–	–	–	–	–	–
O=C(Cc1cccc2ccccc12)Nc1nc2ccccc2[nH]1	–	–	–	–	·	–
O=C(c1cc2c(s1)CCCC2)N1CCN(S(=O)(=O)c2ccccc2C(F)(F)F)CC1	–	58	–	–	·	–
Cc1onc(-c2ccccc2Cl)c1C(N)=O	–	–	–	–	–	–
C/C(C/C(C)=C1/SC(=S)NC1=O)=C1\SC(=S)NC1=O	20	–	·	·	·	·
Cc1ccc(CNc2ccc(O)cc2)cc1	12	–	·	·	–	85
Nc1nc(C(=O)N2CCOCC2)nn1C(=O)c1ccc(Cl)cc1	–	–	–	–	–	32
CCC(c1ccc(O)cc1)C(CC)c1ccc(O)cc1 (centres undefined)	–	–	–	–	–	·
Nc1cccc2nc3ccccc3cc12	–	–	·	–	–	–
C[C@H]1CN([C@@H](C)CO)C(=O)c2cccc(NC(=O)C3CCOCC3)c2O[C@H]1CN(C)Cc1ccncc1	·	·	·	·	–	·
O=C1C2C3C=CC(C3)C2C(=O)N1CNc1ccc(O)cc1 (centres undefined)	·	·	–	–	·	62
Cc1cc(C)c(S(=O)(=O)Nc2ccc(C(=O)O)cc2)cc1S(=O)(=O)Nc1ccc(C(=O)O)cc1	–	–	11	–	–	–
O=C(COC(=O)COc1cccc(Br)c1)NCc1ccc2c(c1)OCO2	–	–	11	–	–	·
COc1ccc(-n2c(C)cc(C(=O)Cn3nc(C(=O)O)c4ccccc4c3=O)c2C)cc1	–	–	–	–	·	–
Cc1[nH]nc2c1C(c1ccc(-c3ccc(Cl)cc3)o1)C(C#N)=C(N)O2 (centres undefined)	–	–	–	–	·	68
C/C=C/c1cnc2c(c1)C(=O)N([C@@H](C)CO)C[C@@H](C)[C@H](CN(C)S(=O)(=O)c1ccccc1F)O2	·	·	·	·	–	·
CCC(=O)N(C)C[C@@H]1Oc2ncc(C#Cc3ccncc3)cc2C(=O)N([C@@H](C)CO)C[C@@H]1C	·	·	·	·	–	·

Source: PubChem
